These results are taken from PubChem BioAssay (NCATS).

Inconclusive results are not listed. Calls of active or inactive are those of the source. Calls come from the whole dose curve; as a rule, active = well fitted cell-killing curve with a large enough effect; inconclusive = small, poorly fitted or top-dose-only effect, or effect the other way; inactive = no such curve, though single readings can be large or run the other way.
Potency is the fitted concentration of half-maximal effect.

One assay is described as follows: qHTS of pediatric cancer cell lines to identify multiple opportunities for drug repurposing: Confirmatory screen for Saos-2 cells (AID 1347127).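 For activity change, negative = cytotoxic: plate controls were DMSO for no effect and bortezomib for full effect.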 Note: nearly all actives have a fitted effect of over 60% in size. Particulars: Saos-2 osteosarcoma cell viability; series mostly up to 45.9 µM; activity change, negative = cytotoxic: at the top concentration. In outline:
(§1)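 Cells (500-1,000/well) rested 5 h, then received compounds for 48 h; metabolically active cells were measured by CellTiter-Glo luminescence. Final concentrations spanned up to 46 µM (MIPE, 11-point) or 0.59 nM-46 µM (NPC, 8-point) in primary screens, 11-point in follow-ups.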
For orientation: In qHTS, concentration-response curves come from the screen itself.
On to `CC(C)N[C@@H]1CCn2c(=O)[nH]c3cccc(c32)[C@@H]1O`, for which the molecule was called inactive.

In the case of `Cc1c(N)nc([C@H](CC(N)=O)NC[C@@H](N)C(N)=O)nc1C(=O)N[C@H](C(=O)N[C@@H](C)[C@H](O)[C@@H](C)C(=O)N[C@@H](C(=O)NCCc1nc(-c2nc(C(=O)NCCC[S+](C)C)cs2)cs1)[C@@H](C)O)C(O[C@H]1O[C@H](CO)[C@H](O)[C@@H](O)[C@@H]1O[C@H]1O[C@H](CO)[C@@H](O)[C@H](OC(N)=O)[C@H]1O)c1cnc[nH]1` (stereo partly specified), the “activity change, negative = cytotoxic” value is 16.1% (inactive).

For `CC[C@@]1(O)C(=O)OCc2c1cc1n(c2=O)Cc2cc3ccccc3nc2-1`, the Potency was 104 nM (active).

`Cc1ccccc1-n1c(Cn2cnc3c(N)ncnc32)nc2cccc(C)c2c1=O`: the “activity change, negative = cytotoxic” value is 2.65% (inactive).

Regarding `CC(=Cc1csc(C)n1)[C@@H]1C[C@H]2O[C@]2(C)CCC[C@H](C)[C@@H](O)[C@@H](C)C(=O)C(C)(C)[C@@H](O)CC(=O)O1`, the Potency is 13.1 nM (active).

Take `CC1=C(O)C(=O)C=C2C1=CC=C1[C@@]2(C)CC[C@@]2(C)[C@@H]3C[C@](C)(C(=O)O)CC[C@]3(C)CC[C@]12C`: the Potency was 3290 nM (active).

A short description of a further assay: qHTS of pediatric cancer cell lines to identify multiple opportunities for drug repurposing: Confirmatory screen for OHS-50 cells (AID 1347128). For activity change, negative = cytotoxic: % is set by controls: 0 for no effect and ±100 for the full control effect.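 Note: compound exposure lasted 48 h at 37 degrees C; nearly all actives have a fitted effect of over 55% in size.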 Particulars: OHS-50 osteosarcoma cells viability; series mostly up to 45.9 µM; activity change, negative = cytotoxic: at the top concentration. In outline: as §1
Consider `O=C(O)CCCOc1ccc(Cl)cc1Cl`, for which the “activity change, negative = cytotoxic” value was -0.586% [at 95.5 µM] (inactive).

Regarding `C[C@@H]1O[C@@H](O[C@@H]2C=C3CC[C@@H]4[C@@H](CC[C@]5(C)[C@H](c6ccc(=O)oc6)CC[C@@]45O)[C@@]3(C)CC2)[C@H](O)[C@H](O)[C@H]1O`, the Potency is 16.5 nM (active).

Take `C[C@@H]1CC[C@@]2(OC1)O[C@H]1C[C@H]3[C@@H]4CC=C5C[C@@H](O[C@@H]6O[C@H](CO)[C@@H](O[C@@H]7O[C@@H](C)[C@H](O)[C@@H](O)[C@@H]7O)[C@H](O)[C@@H]6O[C@@H]6O[C@@H](C)[C@H](O)[C@@H](O)[C@@H]6O)CC[C@]5(C)[C@@H]4CC[C@]3(C)[C@@H]1[C@H]2C`: the Potency was 5220 nM (active).

Turning to `CC=C(C)C(=O)N[C@@H](c1ccccc1)[C@@H](O)C(=O)O[C@H]1C[C@@]2(O)[C@@H](OC(=O)c3ccccc3)[C@@H]3[C@]4(OC(C)=O)CO[C@@H]4C[C@H](O)[C@@]3(C)C(=O)[C@H](OC(C)=O)C(=C1C)C2(C)C`, the Potency is 41.4 nM (active).

As for `CC(C)[C@]12O[C@@H]1[C@@H]1O[C@]13[C@]1(O[C@H]1C[C@@H]1C4=C(CC[C@@]13C)C(=O)OC4)[C@H]2O`, the Potency is 104 nM (active).

On to `CCC(=O)OC1CCC2C3CCC4=CC(=O)CC[C@@]4(C)C3CC[C@]12C` (stereo partly specified), for which the “activity change, negative = cytotoxic” value was -2.51% (inactive).

Take `Cc1[nH]nc2ccc(-c3cncc(OC[C@@H](N)Cc4c[nH]c5ccccc45)c3)cc12`: the Potency is 2610 nM (active).

Take `C[C@H]1CCCC=CC2C[C@H](O)C[C@@H]2[C@H](O)C=CC(=O)O1` (stereo partly specified): the Potency is 46.5 nM (active).

With `CC(=Cc1csc(C)n1)[C@@H]1C[C@H]2O[C@@H]2CCC[C@H](C)[C@@H](O)[C@@H](C)C(=O)C(C)(C)[C@@H](O)CC(=O)O1`, the Potency is 32.9 nM (active).

For the molecule `O=C1C(I)=CC(=C(c2cc(I)c(O)c(I)c2)c2ccccc2C(=O)O)C=C1I`, the “activity change, negative = cytotoxic” value is 5.87% (inactive).

Turning to `CC[C@@H]1[C@@H](C)O[C@@](O)([C@@H](C)[C@H](O)[C@H](C)[C@H]2OC(=O)C=CC=C[C@@H](C)[C@@H]([C@@H](C)[C@@H](O)[C@H](C)[C@@]3(O)C[C@H](O[C@H]4C[C@H](O)[C@H](O)[C@H](C)O4)[C@H](CC)[C@@H](C)O3)OC(=O)C=CC=C[C@@H]2C)C[C@H]1O[C@H]1C[C@H](O)[C@H](O)[C@H](C)O1`, the “activity change, negative = cytotoxic” value is 10.2% (inactive).

For `CS(=O)(=O)c1ccc(C(=O)C2C(=O)CCCC2=O)c([N+](=O)[O-])c1`, the “activity change, negative = cytotoxic” value was 7.81% [at 95.5 µM] (inactive).

For `O=C(Nc1ccncc1)C(=O)c1cn(Cc2ccc(Cl)cc2)c2ccccc12`, the Potency is 928 nM (active).

In the case of `O=C(N[C@H]1CN2CCC1CC2)c1ccc(Cl)cc1`, the Potency was 10400 nM (active).

On to `CC[C@H]1C=CC=CC[C@@H](C)[C@H](O)[C@@](C)(O)C(=O)[C@@H](C)[C@H](O)[C@@H](C)C(=O)[C@@H](C)[C@H](O)[C@@H](C)C=CC(=O)O[C@@H]2[C@@H](C)[C@H](CC1)O[C@]1(CC[C@H](C)[C@H](C[C@@H](C)O)O1)[C@H]2C`, for which the “activity change, negative = cytotoxic” value was -19% (inactive).

Regarding `COc1cc2cc(c1Cl)N(C)C(=O)C[C@H](OC(=O)C(C)C)[C@]1(C)O[C@H]1[C@H](C)[C@@H]1C[C@@](O)(NC(=O)O1)[C@H](OC)C=CC=C(C)C2`, the Potency was 11.7 nM (active).

Consider `O=c1[nH]c2ccc(Cl)cc2c(N[C@@H]2CN3CCC2CC3)c1-c1nc2ccccc2[nH]1`, for which the Potency was 657 nM (active).

Turning to `C[C@]12Cc3cn[nH]c3C[C@@H]1CC[C@@H]1[C@H]2CC[C@@]2(C)[C@H]1CC[C@]2(C)O`, the “activity change, negative = cytotoxic” value was -21.3% (inactive).

Take `CC(C)(C)C(O)C(Oc1ccc(Cl)cc1)n1cncn1` (stereo unspecified): the “activity change, negative = cytotoxic” value was -1.98% [at 95.5 µM] (inactive).

`COc1cc([C@@H]2c3cc4c(cc3[C@@H](O)C3COC(=O)C32)OCO4)cc(OC)c1O` (stereo partly specified): the “activity change, negative = cytotoxic” value is -2.94% (inactive).

For the molecule `CC(=O)[O][Hg][c]1ccccc1`, the Potency is 5850 nM (active).

In the case of `O=C(O)COc1nc(Cl)c(Cl)cc1Cl`, the “activity change, negative = cytotoxic” value is 0.382% [at 95.5 µM] (inactive).

`CC(C)(O)C=CC(=O)[C@](C)(O)[C@H]1[C@H](O)C[C@]2(C)[C@@H]3CC=C4[C@@H](C=C(O)C(=O)C4(C)C)[C@]3(C)C(=O)C[C@@]12C`: the Potency is 1470 nM (active).

For `CC(C)N[C@@H]1CCn2c(=O)[nH]c3cccc(c32)[C@@H]1O`, the “activity change, negative = cytotoxic” value was 3.72% (inactive).

Regarding `Cc1c(N)nc([C@H](CC(N)=O)NC[C@@H](N)C(N)=O)nc1C(=O)N[C@H](C(=O)N[C@@H](C)[C@H](O)[C@@H](C)C(=O)N[C@@H](C(=O)NCCc1nc(-c2nc(C(=O)NCCC[S+](C)C)cs2)cs1)[C@@H](C)O)C(O[C@H]1O[C@H](CO)[C@H](O)[C@@H](O)[C@@H]1O[C@H]1O[C@H](CO)[C@@H](O)[C@H](OC(N)=O)[C@H]1O)c1cnc[nH]1` (stereo partly specified), the “activity change, negative = cytotoxic” value is 13.4% (inactive).

Turning to `CC[C@@]1(O)C(=O)OCc2c1cc1n(c2=O)Cc2cc3ccccc3nc2-1`, the Potency is 147 nM (active).

Regarding `Cc1ccccc1-n1c(Cn2cnc3c(N)ncnc32)nc2cccc(C)c2c1=O`, the “activity change, negative = cytotoxic” value was 0.926% (inactive).

Take `CC(=Cc1csc(C)n1)[C@@H]1C[C@H]2O[C@]2(C)CCC[C@H](C)[C@@H](O)[C@@H](C)C(=O)C(C)(C)[C@@H](O)CC(=O)O1`: the Potency is 13.1 nM (active).

For the molecule `CO[C@H]1CCC(O[C@H]2C[C@H]([C@]3(C)CC[C@]4(C[C@H](O)[C@@H](C)[C@@H]([C@@H](C)C=C(C)C(=O)[C@H](C)C[C@H](C)C(=O)O)O4)O3)O[C@]3(O[C@@H]([C@H]4O[C@@](O)(CO)[C@H](C)C[C@H]4C)C[C@H]3C)[C@H]2C)O[C@H]1C` (stereo partly specified), the Potency is 2610 nM (active).

`CC1=C(O)C(=O)C=C2C1=CC=C1[C@@]2(C)CC[C@@]2(C)[C@@H]3C[C@](C)(C(=O)O)CC[C@]3(C)CC[C@]12C`: the Potency is 2610 nM (active).
